PubChem BioAssay (Tox21)
Records with an inconclusive call do not appear. The source made the active and inactive calls. Unless noted, calls follow the shape of the dose curve; as a rule, active = well fitted curve in the direction sought with a large enough effect in the repeat runs; inconclusive = weak or mixed curves; inactive = no such curve, though single readings can be large; an effect the other way counts as inactive or inconclusive.

Key:
[1] = qHTS assay to identify small molecule antagonists of the glucocorticoid receptor (GR) signaling pathway - cell viability counter screen (AID 720693); also: nearly all actives have a fitted effect of over 55% in size
[2] = qHTS assay for identifying genotoxic compounds that show differential cytotoxicity against isogenic chicken DT40 cell lines with known DNA damage response pathways - wild type cell line (AID 743012); also: nearly all actives have a fitted effect of over 60% in size
Procedure, shortened: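 Cytotoxicity in repair-proficient parental chicken DT40 cells serves as the comparator for Rad54/Ku70- and Rev3-deficient lines. Cells were exposed to compounds for 40 h at 37 C/5% CO2, and ATP-based luminescence (CellTiter-Glo) measured viability.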

[3] = qHTS assay for identifying genotoxic compounds that show differential cytotoxicity against isogenic chicken DT40 cell lines with known DNA damage response pathways - Rev3 mutant cell line (AID 743014); also: nearly all actives have a fitted effect of over 55% in size
[4] = qHTS assay for identifying genotoxic compounds that show differential cytotoxicity against isogenic chicken DT40 cell lines with known DNA damage response pathways - Rad54/Ku70 mutant cell line (AID 743015); also: nearly all actives have a fitted effect of over 60% in size
[5] = qHTS assay to identify small molecule antagonists of the androgen receptor (AR) signaling pathway - cell viability counter screen (AID 743033; also: nearly all actives have a fitted effect of over 45% in size)
[6] = qHTS assay to identify small molecule antagonists of the androgen receptor (AR) signaling pathway using the MDA cell line - cell viability counter screen (AID 743041; also: nearly all actives have a fitted effect of over 45% in size; also: potency is read from the fitted curve at half-maximal effect)
Procedure, shortened: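 In this qHTS counter assay, fluorescence intensity after CellTiter-Fluor addition indicated viability of MDA-kb2 AR-luc cells given compounds and R1881 for 16 h at 37C.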

[7] = qHTS assay to identify small molecule antagonists of the thyroid receptor (TR) signaling pathway - cell viability counter screen (AID 743064); also: nearly all actives have a fitted effect of over 50% in size
Procedure, shortened: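 Counter screen for cytotoxicity: compound plus T3 (1 nM final) on GH3.TRE-Luc cells, 23.5 h at 37 °C, then fluorescence viability readout with CellTiter-Fluor.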

[8] = qHTS assay to identify small molecule antagonists of the thyroid receptor (TR) signaling pathway (AID 743065); also: series mostly up to about 70 µM; nearly all actives have a fitted effect of over 55% in size
Procedure, shortened: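 GH3.TRE-Luc rat pituitary cells carrying two TR response elements driving luciferase were plated for 4 h, given compound plus 1 nM T3 (final), and incubated 23.5 h at 37 C. ONE-Glo luminescence measured reporter inhibition; CellTiter-Fluor fluorescence tracked cytotoxicity.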

[9] = tested on: thyroid hormone receptor (rat, GH3 cells); experiment: qHTS assay to identify small molecule agonists of the thyroid receptor (TR) signaling pathway (AID 743066; calls by dose curve)
[10] = biological target: Estrogen receptor (Homo sapiens) (UniProt P03372); experiment: qHTS assay to identify small molecule antagonists of the estrogen receptor alpha (ER-alpha) signaling pathway (AID 743069; active = well fitted curve in the direction sought with a large enough effect in the signal ratio in the repeat runs, not every such curve was filed as active; the % refers to the signal ratio)
Estrogen receptor (Homo sapiens), sequence (P03372 whole entry, looked up): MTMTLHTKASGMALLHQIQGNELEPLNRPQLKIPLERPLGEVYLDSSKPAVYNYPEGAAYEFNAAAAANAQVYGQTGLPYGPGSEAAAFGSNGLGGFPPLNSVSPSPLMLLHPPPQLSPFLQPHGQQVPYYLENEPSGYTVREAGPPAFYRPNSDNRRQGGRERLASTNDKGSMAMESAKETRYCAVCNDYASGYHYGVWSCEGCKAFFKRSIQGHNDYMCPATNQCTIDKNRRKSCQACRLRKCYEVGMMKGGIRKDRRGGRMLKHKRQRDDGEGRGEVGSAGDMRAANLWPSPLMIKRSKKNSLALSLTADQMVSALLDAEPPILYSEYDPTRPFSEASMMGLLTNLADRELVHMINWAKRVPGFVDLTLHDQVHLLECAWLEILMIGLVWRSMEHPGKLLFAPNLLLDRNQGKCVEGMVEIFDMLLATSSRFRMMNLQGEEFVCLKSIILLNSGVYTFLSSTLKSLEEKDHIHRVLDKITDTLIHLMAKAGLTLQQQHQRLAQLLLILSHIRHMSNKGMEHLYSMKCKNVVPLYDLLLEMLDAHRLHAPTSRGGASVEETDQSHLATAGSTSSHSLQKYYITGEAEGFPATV
Procedure, shortened: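 A 17beta-estradiol challenge was applied right after compound transfer to ER-alpha-UAS-bla HEK293 cells previously kept in charcoal-stripped serum. Plates stood 18 hr at 37C and 5% CO2; fluorescence was read following 2 hr FRET substrate loading at room temperature.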

[11] = qHTS assay to identify small molecule antagonists of the estrogen receptor alpha (ER-alpha) signaling pathway - cell viability counter screen (AID 743074; calls by dose curve;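 also: HEK293 cells carrying ER-alpha-UAS-bla reporter stimulated with 17beta-estradiol; nearly all actives have a fitted effect of over 45% in size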)
[12] = biological target: Estrogen receptor (Homo sapiens) (UniProt P03372); experiment: qHTS assay to identify small molecule agonists of the estrogen receptor alpha (ER-alpha) signaling pathway (AID 743075; calls by dose curve;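 also: HEK293 GripTite cells with ER-alpha and UAS-driven beta-lactamase reporter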)
[13] = biological target: Estrogen receptor (Homo sapiens) (UniProt P03372); experiment: qHTS assay to identify small molecule agonists of the estrogen receptor alpha (ER-alpha) signaling pathway using the BG1 cell line (AID 743079); also: nearly all actives have a fitted effect of over 20% in size
[14] = qHTS assay to identify small molecule antagonists of the estrogen receptor alpha (ER-alpha) signaling pathway using the BG1 cell line (AID 743080; calls by dose curve;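 also: BG1 cells stimulated with 17beta-estradiol alongside compound; series mostly up to about 70 µM; nearly all actives have a fitted effect of over 25% in size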)
Procedure, shortened: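 Quantitative HTS on the Tox21 10K library: BG1 cells with endogenous ER-alpha and ERE-luciferase reporter, 17beta-estradiol stimulation, 21.5 h compound exposure, luminescence endpoint with parallel fluorescence cytotoxicity counter-read.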

[15] = qHTS assay to identify small molecule antagonists of the estrogen receptor alpha (ER-alpha) signaling pathway using the BG1 cell line - cell viability counter screen (AID 743081);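 also: compound given together with 17beta-estradiol as the ER stimulus; series mostly up to about 70 µM; nearly all actives have a fitted effect of over 45% in size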
[16] = biological target: Aromatase (Homo sapiens) (UniProt P11511); experiment: qHTS assay to identify aromatase inhibitors (AID 743083); also: series mostly up to about 70 µM; nearly all actives have a fitted effect of over 55% in size
Aromatase (Homo sapiens), sequence (P11511 whole entry, looked up): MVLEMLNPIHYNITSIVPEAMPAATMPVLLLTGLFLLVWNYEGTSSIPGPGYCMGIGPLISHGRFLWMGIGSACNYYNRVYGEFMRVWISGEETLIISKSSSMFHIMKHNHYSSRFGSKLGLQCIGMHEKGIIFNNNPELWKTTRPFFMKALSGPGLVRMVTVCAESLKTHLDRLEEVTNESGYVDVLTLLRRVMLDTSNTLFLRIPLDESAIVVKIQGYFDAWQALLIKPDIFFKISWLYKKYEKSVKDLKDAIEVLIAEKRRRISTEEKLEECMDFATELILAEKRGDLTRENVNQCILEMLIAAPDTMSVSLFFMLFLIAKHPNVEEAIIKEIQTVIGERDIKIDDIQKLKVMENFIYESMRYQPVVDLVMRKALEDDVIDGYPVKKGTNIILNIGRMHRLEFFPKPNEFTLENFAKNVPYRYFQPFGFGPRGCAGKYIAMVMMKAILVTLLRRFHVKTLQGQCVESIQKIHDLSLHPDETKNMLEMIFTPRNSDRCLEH
% is scaled to controls: 0 for no effect and ±100 for the full control effect.

CCCCCCN
inactive: outcome [1] | Potency [2] | Potency [3] | Potency [4] | Potency [5] | Potency [6] | Potency [7] | Potency [8] | outcome [9] | outcome [10] | outcome [11] | outcome [12] | Potency [13] | Potency [14] | outcome [15] | Potency [16]

Nc1ccc([N+](=O)[O-])c(N)c1
inactive: outcome [1] | Potency [2] | Potency [3] | Potency [4] | Potency [5] | Potency [8] | outcome [9] | outcome [10] | outcome [12] | Potency [14] | Potency [16]
active: Potency [6] 59.6 µM

CCCCCOC(=O)CCC
inactive: outcome [1] | Potency [2] | Potency [3] | Potency [4] | Potency [5] | Potency [6] | Potency [7] | Potency [8] | outcome [9] | outcome [11] | outcome [15] | Potency [16]

CCC(C=O)CC
inactive: outcome [1] | Potency [2] | Potency [3] | Potency [4] | Potency [5] | Potency [6] | Potency [7] | Potency [8] | outcome [9] | outcome [11] | outcome [15] | Potency [16]

C[C@@H](Oc1ccc(CNC(=O)c2cccnc2Oc2ccc3c(c2)OCO3)c(F)c1)C(=O)O
inactive: outcome [1] | Potency [2] | Potency [3] | Potency [4] | Potency [5] | Potency [6] | Potency [7] | Potency [8] | outcome [9] | outcome [10] | outcome [11] | outcome [12] | Potency [13] | Potency [14] | outcome [15] | Potency [16]

CC(C)CCCC(C)(C)O
inactive: outcome [1] | Potency [2] | Potency [3] | Potency [4] | Potency [5] | Potency [6] | Potency [7] | Potency [8] | outcome [9] | outcome [10] | outcome [11] | outcome [12] | Potency [13] | Potency [14] | outcome [15] | Potency [16]

COc1ccc(C2CNC(=O)C2)cc1OC1CCCC1 (centres undefined)
inactive: outcome [1] | Potency [2] | Potency [3] | Potency [4] | Potency [5] | Potency [6] | Potency [7] | Potency [8] | outcome [9] | outcome [11] | outcome [15] | Potency [16]

CC(=O)c1sc(C)nc1C
inactive: outcome [1] | Potency [2] | Potency [3] | Potency [4] | Potency [5] | Potency [6] | Potency [7] | Potency [8] | outcome [9] | outcome [11] | outcome [15] | Potency [16]

CCCCCCCCCCl
inactive: outcome [1] | Potency [2] | Potency [3] | Potency [4] | Potency [5] | Potency [6] | Potency [7] | Potency [8] | outcome [9] | outcome [11] | outcome [15] | Potency [16]

CN=C(NC#N)Nc1ccc(C2=NNC(=O)CC2C)cc1 (centres undefined)
inactive: outcome [1] | Potency [2] | Potency [3] | Potency [4] | Potency [5] | Potency [6] | Potency [7] | Potency [8] | outcome [9] | outcome [11] | outcome [15] | Potency [16]

CCOC(=O)/C=C/c1ccccc1
inactive: outcome [1] | Potency [2] | Potency [3] | Potency [4] | Potency [5] | Potency [6] | Potency [7] | Potency [8] | outcome [9] | outcome [10] | outcome [12] | Potency [13] | Potency [14] | outcome [15] | Potency [16]

O=C(OCC1(COC(=O)c2cccnc2)CCCC(COC(=O)c2cccnc2)(COC(=O)c2cccnc2)C1O)c1cccnc1
inactive: outcome [1] | Potency [2] | Potency [3] | Potency [4] | Potency [5] | Potency [6] | Potency [7] | Potency [8] | outcome [9] | outcome [11] | outcome [15] | Potency [16]

C=C(C)C(=O)OCc1ccccc1
inactive: outcome [1] | Potency [2] | Potency [3] | Potency [4] | Potency [5] | Potency [6] | Potency [7] | Potency [8] | outcome [9] | outcome [10] | outcome [11] | outcome [12] | Potency [13] | Potency [14] | outcome [15] | Potency [16]

C=C(C)C(=O)OCCOP(=O)(O)OCCOC(=O)C(=C)C
inactive: outcome [1] | Potency [2] | Potency [3] | Potency [4] | Potency [5] | Potency [6] | Potency [7] | Potency [8] | outcome [9] | outcome [10] | outcome [11] | outcome [12] | Potency [13] | Potency [14] | outcome [15] | Potency [16]

OCCCCC(O)CO (centres undefined)
inactive: outcome [1] | Potency [2] | Potency [3] | Potency [4] | Potency [5] | Potency [6] | Potency [7] | Potency [8] | outcome [11] | outcome [15] | Potency [16]

Brc1ccc(-c2ccccc2)cc1
inactive: outcome [1] | Potency [2] | Potency [3] | Potency [4] | Potency [5] | Potency [6] | Potency [7] | Potency [8] | outcome [9] | outcome [15]

COC(=O)C1CC(=O)C(C(=O)OC)CC1=O (centres undefined)
inactive: viability change, negative = cytotoxic [1] -6.7% [at 7.04 µM] | activity change, negative = cytotoxicity [2] -1.23% [at 8.52 µM] | activity, negative = cytotoxicity [3] 6.72% [at 8.53 µM] | activity change, negative = cytotoxicity [4] -1.14% [at 8.55 µM] | activity change, negative = cytotoxicity [5] -11.9% [at 7.04 µM] | viability change, negative = cytotoxic [6] 6.75% [at 8.47 µM] | activity change, negative = cytotoxic [7] 29.4% [at 8.44 µM] | activity, negative = inhibition [8] -0.0159% [at 8.44 µM] | activation [9] -0.929% [at 8.08 µM] | activity, negative = cytotoxicity [11] 10.1% [at 6.72 µM] | activity, negative = inhibition [16] 8.29% [at 8.47 µM]

O=C1O[C@@H]2[C@@H](O)[C@H](O)O[C@@H]2[C@H]1O
inactive: outcome [1] | Potency [2] | Potency [3] | Potency [4] | Potency [5] | Potency [6] | Potency [7] | Potency [8] | outcome [9] | outcome [10] | outcome [11] | outcome [12] | Potency [13] | Potency [14] | outcome [15] | Potency [16]

CC(C)C[C@H](NC(=O)CNC(=O)[C@H](Cc1ccc(O)cc1)NC(=O)[C@H](CO)NC(=O)[C@H](Cc1c[nH]c2ccccc12)NC(=O)[C@H](Cc1cnc[nH]1)NC(=O)[C@@H]1CCC(=O)N1)C(=O)N[C@@H](CCCN=C(N)N)C(=O)N1CCC[C@H]1C(=O)NCC(N)=O (stereo in doubt)
inactive: outcome [1] | Potency [2] | Potency [3] | Potency [4] | Potency [5] | Potency [6] | Potency [7] | Potency [8] | outcome [9] | outcome [11]
